Test results reported in PubChem BioAssay (EPA / NIEHS).
Records with an inconclusive call do not appear. Activity calls are given as the source filed them. How the source made its calls, unless noted: active means hit-call score of the fitted dose curve at least 0.9, where 1 is the maximum; inconclusive means response in the unintended direction; inactive means score below 0.9.

Legend:
[1] = TOX21_p53_BLA_p2_viability: Viability Assessment in the Tox21 HCT-116 p53 Agonism Beta-lactamase Assay, Phase 2 (AID 2283591);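 further: compound exposure lasted 16 h at 37 °C; actives lower the ATP signal meaning cytotoxicity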
Outline: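 HCT116 p53-bla cells, 4000/well, dosed after 5 h plating (217-fold dilution of DMSO stocks) and incubated 16 h at 37C. Viability taken as cellular ATP by CellTiter-Glo luminescence after 30 min RT; signal loss marks cytotoxicity.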

[2] = target: Cellular tumor antigen p53 (Homo sapiens) (UniProt P04637); assay: TOX21_p53_BLA_p2_ratio: Tox21 HCT-116 p53 Agonism Beta-lactamase Assay, Ratio, Phase 2 (AID 2283592)
Chain of Cellular tumor antigen p53 (Homo sapiens) (P04637 whole entry, looked up): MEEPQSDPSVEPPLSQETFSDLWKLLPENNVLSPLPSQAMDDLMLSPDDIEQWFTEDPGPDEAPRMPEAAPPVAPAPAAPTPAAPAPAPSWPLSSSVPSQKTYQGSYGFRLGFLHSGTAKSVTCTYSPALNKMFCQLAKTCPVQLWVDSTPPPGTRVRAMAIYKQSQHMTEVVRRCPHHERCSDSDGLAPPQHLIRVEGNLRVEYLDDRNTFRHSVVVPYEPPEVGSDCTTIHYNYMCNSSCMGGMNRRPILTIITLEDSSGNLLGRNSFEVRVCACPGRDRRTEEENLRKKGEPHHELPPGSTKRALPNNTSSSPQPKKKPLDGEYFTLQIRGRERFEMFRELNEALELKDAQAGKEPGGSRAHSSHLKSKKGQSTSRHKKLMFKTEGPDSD
Outline: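 Read-out is the blue/green (460/530 nm, 405 nm excitation) ratio after 2 h CCF4-AM loading, fitted as gain versus DMSO. Compounds, pinned at 217-fold dilution from DMSO stocks, stayed 16 h on HCT-116 beta-lactamase reporter cells seeded 5 h earlier.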

[3] = TOX21_p53_BLA_p3_viability: Viability Assessment in the Tox21 HCT-116 p53 Agonism Beta-lactamase Assay, Phase 3 (AID 2283593);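 further: cells exposed to compound for 16 h before reading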
Outline: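 HCT116 cells, 4000/well, dosed 5 h after plating by pin transfer (217-fold dilution from DMSO stock) and incubated 16 h at 37C, 5% CO2. Viability read as ATP luminescence with CellTiter-Glo after 30 min at room temperature.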

[4] = target: Cellular tumor antigen p53 (Homo sapiens) (UniProt P04637); assay: TOX21_p53_BLA_p3_ratio: Tox21 HCT-116 p53 Agonism Beta-lactamase Assay, Ratio, Phase 3 (AID 2283596)
Outline: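 Cells were seeded at 4000/well, rested 5 h at 37C, then dosed with DMSO compound solutions (217-fold dilution) for 16 h. CCF4-AM substrate was loaded for 2 h at room temperature, and the 460/530 nm emission ratio was fitted for gain of signal versus DMSO.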

[5] = TOX21_p53_BLA_p4_viability: Viability Assessment in the Tox21 HCT-116 p53 Agonism Beta-lactamase Assay, Phase 4 (AID 2283597);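 further: hits lower the luminescence signal meaning cytotoxicity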
Outline: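 Cytotoxicity as reduced cellular ATP (CellTiter-Glo luminescence, 30 min room temperature), measured in the same wells following the CCF4 FRET p53 reading. Human HCT-116 cells received compounds in DMSO (217-fold dilution) for 16 h.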

[6] = target: Cellular tumor antigen p53 (Homo sapiens) (UniProt P04637); assay: TOX21_p53_BLA_p5_ratio: Tox21 HCT-116 p53 Agonism Beta-lactamase Assay, Ratio, Phase 5 (AID 2283599)
Outline: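 HCT-116 p53-bla cells (4000/well) plated 5 h, dosed with compound (217-fold DMSO dilution) for 16 h at 37 C; CCF4-AM substrate 2 h at room temperature. Activity is the 460/530 nm emission ratio (405 nm excitation), fitted in gain-of-signal direction versus DMSO.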

[7] = target: Cellular tumor antigen p53 (Homo sapiens) (UniProt P04637); assay: TOX21_p53_BLA_p4_ratio: Tox21 HCT-116 p53 Agonism Beta-lactamase Assay, Ratio, Phase 4 (AID 2283601)
Outline: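 HCT-116 p53 beta-lactamase reporter cells (4000/well) preincubated 5 h, then compound (217-fold dilution of DMSO stock) for 16 h at 37C. CCF4-AM substrate added 2 h at room temperature; 460/530 nm emission ratio fitted upward versus DMSO.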

[8] = target: Thyroid hormone receptor alpha (Rattus norvegicus) + Thyroid hormone receptor beta (Rattus norvegicus) (UniProt P18113+P63059); assay: TOX21_TR_LUC_GH3_Antagonist_Followup: Tox21 GH3 Thyroid Hormone Receptor Antagonism Luciferase Follow-Up Assay (AID 2283942)
Outline: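 Luminescence read-out (ONE-Glo, 30 min at room temperature) in GH3 reporter cells challenged with 1.0 nM T3 final. Compounds ran at 92 uM to 5nM over 15 concentrations for 24 h; DMSO served as negative control and baseline.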

THRA (gene 7067) = THRA (gene 7067) (UniProt P10827); assay: TOX21_TRA_COA_Antagonist_Followup_ratio: Tox21 Thyroid Hormone Receptor alpha Antagonism through Coactivator Recruitment Follow-Up Assay, Ratio (AID 2283953)
Chain of THRA (gene 7067) (P10827 whole entry, looked up, the tested form may be a part): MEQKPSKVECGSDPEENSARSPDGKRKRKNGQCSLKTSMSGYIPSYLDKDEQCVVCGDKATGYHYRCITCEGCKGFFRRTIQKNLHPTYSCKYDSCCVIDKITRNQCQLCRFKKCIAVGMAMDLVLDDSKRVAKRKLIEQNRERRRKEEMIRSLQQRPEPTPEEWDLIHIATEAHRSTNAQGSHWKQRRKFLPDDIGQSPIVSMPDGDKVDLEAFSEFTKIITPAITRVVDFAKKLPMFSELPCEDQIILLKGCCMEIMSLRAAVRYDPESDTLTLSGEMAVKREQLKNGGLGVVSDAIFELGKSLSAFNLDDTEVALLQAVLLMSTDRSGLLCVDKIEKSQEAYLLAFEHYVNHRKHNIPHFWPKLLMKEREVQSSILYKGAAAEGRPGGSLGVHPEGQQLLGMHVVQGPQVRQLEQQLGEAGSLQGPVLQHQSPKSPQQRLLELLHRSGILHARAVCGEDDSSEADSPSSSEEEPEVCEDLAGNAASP
Outline: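 We measured antagonism of T3-type coactivator recruitment using a TR-FRET ratio (emission 520 and 495 nm) between a Tb-labelled anti-GST antibody on TRα LBD (2.5 nM) and SRC-2 peptide (200 nM). Activity was scaled between DMSO and T3 wells.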

[9] = TOX21_TRB_BLA_Antagonist_Followup_viability: Viability Assessment in the Tox21 Thyroid Hormone Receptor beta Antagonism Beta-lactamase (BLA) Follow-Up Assay (AID 2283961)
Outline: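 ATP-based CellTiter-Glo luminescence (30 min, room temperature) run in the same wells as the TRβ-bla readout. Cells: GeneBLAzer HEK293T expressing GAL4-TRβ LBD, exposed 18 h at 37C to compounds at 11 concentrations in triplicate, stripped-serum medium.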

THRB (gene 7068) [10] = target: THRB (gene 7068) (UniProt P10828); assay: TOX21_TRB_COA_Antagonist_Followup_ratio: Tox21 Thyroid Hormone Receptor beta Antagonism through Coactivator Recruitment Follow-Up Assay, Ratio (AID 2283967)
Chain of THRB (gene 7068) (P10828 whole entry, looked up, the tested form may be a part): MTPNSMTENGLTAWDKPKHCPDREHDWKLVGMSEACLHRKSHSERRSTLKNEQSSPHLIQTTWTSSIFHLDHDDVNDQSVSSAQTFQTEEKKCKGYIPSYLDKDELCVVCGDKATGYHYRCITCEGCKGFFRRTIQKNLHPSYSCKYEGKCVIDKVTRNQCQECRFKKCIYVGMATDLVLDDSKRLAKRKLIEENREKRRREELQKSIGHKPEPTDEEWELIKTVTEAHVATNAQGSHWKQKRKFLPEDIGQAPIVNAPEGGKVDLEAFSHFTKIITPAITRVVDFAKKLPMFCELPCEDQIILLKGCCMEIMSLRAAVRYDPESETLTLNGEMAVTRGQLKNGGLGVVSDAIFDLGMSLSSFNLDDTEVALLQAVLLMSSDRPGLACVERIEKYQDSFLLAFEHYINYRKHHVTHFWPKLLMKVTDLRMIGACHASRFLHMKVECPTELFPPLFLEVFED
Outline: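 GST-TRb LBD 5.0 nM + 0.10% BSA, compound added; fluorescein-SRC-2 peptide 200 nM, Tb-anti-GST Ab 2 nM. TR-FRET, ex 340 / em 520:495 ratio. Norm: DMSO 0%, T3 100%.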

[11] = target: Retinoic acid receptor RXR-alpha (Homo sapiens) (UniProt P19793); assay: TOX21_TR_RXR_BLA_Antagonist_Followup_ratio: Tox21 Thyroid Hormone Receptor beta Retinoid X Receptor alpha (RXRa) Antagonism Beta-lactamase (BLA) Follow-Up Assay, Ratio (AID 2283972)
Chain of Retinoic acid receptor RXR-alpha (Homo sapiens) (P19793 whole entry, looked up): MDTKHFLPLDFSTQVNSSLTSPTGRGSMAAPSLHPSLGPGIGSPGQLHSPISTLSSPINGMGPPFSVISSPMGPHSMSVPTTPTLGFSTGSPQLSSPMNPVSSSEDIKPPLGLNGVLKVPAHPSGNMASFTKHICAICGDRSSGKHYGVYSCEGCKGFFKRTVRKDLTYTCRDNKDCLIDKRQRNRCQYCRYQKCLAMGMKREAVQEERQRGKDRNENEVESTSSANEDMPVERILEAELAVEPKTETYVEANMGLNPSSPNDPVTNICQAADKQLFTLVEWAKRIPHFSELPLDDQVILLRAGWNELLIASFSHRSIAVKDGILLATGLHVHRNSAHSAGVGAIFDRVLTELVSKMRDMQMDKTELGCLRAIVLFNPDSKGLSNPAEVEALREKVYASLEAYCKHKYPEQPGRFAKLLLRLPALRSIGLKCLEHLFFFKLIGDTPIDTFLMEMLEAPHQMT
Outline: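 After 5 h attachment at 37C, HEK293T RXRa-bla cells (2,500/well, 2% charcoal-stripped FBS, no phenol red) received compounds at 11 concentrations in triplicate for 16 h. Beta-lactamase read as 460:530 nm ratio after 2 h RT substrate loading.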

THRB (gene 7068) [12] = target: THRB (gene 7068) (UniProt P10828); assay: TOX21_TRB_BLA_Antagonist_Followup_ratio: Tox21 Thyroid Hormone Receptor beta Antagonism Beta-lactamase (BLA) Follow-Up Assay, Ratio (AID 2283958)
Outline: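 Read-out: blue/green (460:530 nm) ratio of cleaved to uncleaved CCF4-AM after 2 h at room temperature, fitted against DMSO baseline. HEK293T UAS-bla cells carrying GAL4-human TRβ LBD were exposed 18 h, 37C/5% CO2.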

[13] = TOX21_TR_RXR_BLA_Antagonist_Followup_viability: Viability Assessment in the Tox21 Thyroid Hormone Receptor beta Retinoid X Receptor alpha (RXRa) Antagonism Beta-lactamase (BLA) Follow-Up Assay (AID 2283979)
Outline: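 RXRa-bla HEK293T cells (2,500/well, phenol red-free DMEM, 2% charcoal-stripped FBS) were attached 5 h, then exposed to compounds at 11 concentrations in triplicate for 16 h at 37C. Viability measured by CellTiter-Glo ATP luminescence, bidirectional fitting versus DMSO.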

[14] = CCTE_Harrill_HTTr_Viability_MCF7: CCTE's 6-hour Cell Viability Assessment for the High-Throughput Transcriptomics (HTTr) Platform, in MCF-7 cells cultured in DMEM + 10% fetal bovine serum, Harrill Lab (AID 2284010; active means hit-call score of the fitted dose curve at least 0.9, where 1 is the maximum; inactive means score below 0.9)
Outline: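 PI exclusion, high-content imaging; 8-pt dilution series, 6 h exposure; bidirectional fit vs DMSO (neg. ctrl/baseline); gain of signal = loss of membrane integrity.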

[15] = CCTE_Harrill_HTTr_Apoptosis_MCF7: CCTE's 6-hour Apoptosis Assessment for the High-Throughput Transcriptomics (HTTr) Platform, in MCF-7 cells cultured in DMEM + 10% fetal bovine serum, Harrill Lab (AID 2284011; active means hit-call score of the fitted dose curve at least 0.9, where 1 is the maximum; inactive means score below 0.9)
Outline: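 High-content imaging of CellEvent Caspase 3/7 Green signal follows a six-hour exposure, with eight concentrations per chemical. MCF-7 cells grown in DMEM plus 10% fetal bovine serum; activity fitted in both directions against DMSO.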

[16] = CCTE_Harrill_HTTr_CellCount_MCF7: CCTE's Cell Proliferation Assessment for the High-Throughput Transcriptomics (HTTr) Platform, Harrill Lab (AID 2284012);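 further: count of Hoechst-stained nuclei per well by high-content imaging in MCF-7 cells; cells exposed to compound for six hours; intended direction is loss of nuclei count meaning fewer cells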
Outline: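 Readout: Hoechst nuclear count by high-content imaging. MCF-7, 8-point dilution series, 6 h exposure. Bidirectional fit vs DMSO baseline.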

[17] = TOX21_p53_BLA_p5_viability: Viability Assessment in the Tox21 HCT-116 p53 Agonism Beta-lactamase Assay, Phase 5 (AID 2283600)
Outline: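 Viability came from CellTiter-Glo ATP luminescence, read after 30 min at room temperature. Before this, HCT-116 p53-bla cells (4000/well) had 16 hours of compound exposure at 37C, with DMSO stocks diluted 217-fold on transfer.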

Brc1cc(Oc2cc(Br)c(Br)c(Br)c2Br)c(Br)c(Br)c1Br
outcome [1]: inactive | outcome [2]: inactive | outcome [3]: inactive | outcome [4]: inactive | outcome [5]: inactive | outcome [6]: inactive | outcome [7]: inactive | outcome [8]: inactive | outcome (THRA (gene 7067)): inactive | outcome [9]: inactive | outcome (THRB (gene 7068) [10]): inactive | outcome [11]: inactive

CC(C)N=C(N)/N=C(\N)Nc1ccc(Cl)cc1
outcome [1]: inactive | outcome [2]: inactive | outcome [3]: inactive | outcome [4]: inactive | outcome [5]: inactive | outcome [6]: inactive | outcome [7]: inactive | outcome [8]: inactive | outcome (THRA (gene 7067)): inactive | outcome (THRB (gene 7068) [12]): inactive | outcome [9]: inactive | outcome (THRB (gene 7068) [10]): inactive | outcome [13]: inactive

OCC1CC2CC1C1CCC(CO)C21 (stereo not given)
outcome [1]: inactive | outcome [2]: inactive | outcome [3]: inactive | outcome [4]: inactive | outcome [5]: inactive | outcome [6]: inactive | outcome [7]: inactive | outcome [14]: inactive | outcome [15]: inactive | outcome [16]: inactive

COc1cc2[nH]c(C)c(CCN3CCN(c4ccccc4)CC3)c2cc1OC
outcome [1]: inactive | outcome [2]: inactive | outcome [3]: inactive | outcome [4]: inactive | outcome [5]: inactive | outcome [17]: inactive

Cc1cc(Nc2ccc(O)cc2)ccc1N
outcome [1]: inactive | outcome [2]: inactive | AC50 [3]: 46.7 µM (active) | AC50 [4]: 41.2 µM (active) | outcome [5]: inactive | outcome [6]: inactive | outcome [7]: inactive

O=S(=O)(O)c1ccc(O)cc1
outcome [1]: inactive | outcome [2]: inactive | outcome [3]: inactive | outcome [4]: inactive | outcome [5]: inactive | outcome [6]: inactive | outcome [7]: inactive

CN(C(=O)CCCOc1ccc2[nH]c(=O)ccc2c1)C1CCCCC1
outcome [1]: inactive | outcome [2]: inactive | outcome [3]: inactive | outcome [4]: inactive | outcome [5]: inactive | outcome [17]: inactive

C[C@H](CN1CCCC1)C(=O)c1ccc(C(F)(F)F)cc1
outcome [1]: inactive | outcome [2]: inactive | outcome [3]: inactive | outcome [4]: inactive | outcome [5]: inactive | outcome [17]: inactive

COc1ccc2nc(NC(=O)Nc3ccccc3)sc2c1
outcome [1]: inactive | outcome [2]: inactive | outcome [3]: inactive | outcome [4]: inactive | outcome [5]: inactive | outcome [6]: inactive | outcome [7]: inactive | outcome [8]: inactive | outcome (THRA (gene 7067)): inactive | outcome (THRB (gene 7068) [12]): inactive | outcome [9]: inactive | outcome (THRB (gene 7068) [10]): inactive | outcome [11]: inactive

CC(C)(C)c1ccc(C(=O)CCCN2CCC(OC(c3ccccc3)c3ccccc3)CC2)cc1
outcome [1]: inactive | outcome [2]: inactive | AC50 [3]: 31.1 µM (active) | AC50 [4]: 34.6 µM (active) | outcome [5]: inactive | outcome [17]: inactive

CNCCCCOc1ccccc1Cc1ccccc1
outcome [1]: inactive | outcome [2]: inactive | outcome [3]: inactive | outcome [4]: inactive | AC50 [5]: 36.4 µM (active) | outcome [17]: inactive

CC(C[N+](C)(C)C)OC(N)=O (stereo not given)
outcome [1]: inactive | outcome [2]: inactive | outcome [3]: inactive | outcome [4]: inactive | outcome [5]: inactive | outcome [17]: inactive

C[C@@H]1C[C@H]2O[C@@]3(O[C@@H]2C(C)(C)O)[C@H](O)[C@@]2(C)[C@@H]4CC[C@H]5C(C)(C)[C@@H](O[C@@H]6OC[C@@H](O)[C@H](O)[C@H]6O)CC[C@@]56C[C@@]46CC[C@]2(C)[C@@H]13
outcome [1]: inactive | outcome [2]: inactive | outcome [3]: inactive | outcome [4]: inactive | outcome [5]: inactive | outcome [6]: inactive | outcome [7]: inactive
